Assay results taken from PubChem BioAssay (NCI).
This is part of a sample that, as a whole, favours compounds with a hit. Of some 79,000 tested, about 15% had one in any assay. Activity calls are given as the source filed them. No stated cut-off is given here; in the data, active means growth inhibition above about 70%; inactive means the rest.

Columns and labels:
[1] = NCI Yeast Anticancer Drug Screen. Data for the rad52 strain (AID 147);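 further: 0% = growth of vehicle-treated control cultures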; conditions: S. cerevisiae rad52 mutant growth inhibition, stronger effect = higher value
How it was run: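 Genetically altered yeast (DNA damage repair defect) treated with compound; inhibition calculated relative to vehicle.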

[2] = NCI Yeast Anticancer Drug Screen. Data for the wt1 strain (AID 149);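 further: 0% = growth of vehicle-treated wt1 cultures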; conditions: S. cerevisiae wt1 strain (SPY 50644) growth inhibition, stronger effect = higher value
How it was run: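 Each compound is tested on wt1 yeast and the loss of growth versus vehicle gives the inhibition value.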

[3] = NCI Yeast Anticancer Drug Screen. Data for the mgt1 strain (AID 153); conditions: S. cerevisiae mgt1 mutant growth inhibition, stronger effect = higher value
How it was run: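 Read-out: yeast growth inhibition vs vehicle control. Strain mgt1, drawn from a panel altered in DNA damage repair or cell cycle control.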

[4] = NCI Yeast Anticancer Drug Screen. Data for the rad50 strain (AID 155);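 further: 0% = growth of vehicle-only cultures of the same strain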; conditions: S. cerevisiae rad50 strain growth inhibition, stronger effect = higher value
How it was run: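 Vehicle-treated cultures provide the reference for the growth inhibition reported for compound-exposed, repair-deficient yeast.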

[5] = NCI Yeast Anticancer Drug Screen. Data for the mec2-1 strain (AID 157); conditions: S. cerevisiae mec2-1 strain, stronger effect = higher value
How it was run: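 Cells of the genetically defined mec2-1 yeast strain are incubated with test compound. Inhibition of growth is calculated against vehicle-treated controls.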

[6] = NCI Yeast Anticancer Drug Screen. Data for the rad14 strain (AID 159);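 further: 0% = growth of vehicle-treated control cultures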; conditions: S. cerevisiae rad14 strain growth inhibition, stronger effect = higher value
How it was run: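 Inhibition of growth is reported for a repair-deficient yeast mutant following compound treatment, calculated relative to cultures that received vehicle.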

[7] = NCI Yeast Anticancer Drug Screen. Data for the sgs1 mgt1 strain (AID 161);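 further: 0% = growth of cultures given vehicle only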; conditions: S. cerevisiae sgs1 mgt1 strain, stronger effect = higher value
How it was run: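 Mutant yeast exposed to compound; growth scored against vehicle-only wells.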

[8] = NCI Yeast Anticancer Drug Screen. Data for the CLN2oe strain (AID 163);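 further: 0% = growth of vehicle-only control cultures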; conditions: S. cerevisiae CLN2oe strain, stronger effect = higher value
How it was run: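 Strain altered in cell-cycle control, incubated with compound; growth compared to solvent-treated controls.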

[9] = NCI Yeast Anticancer Drug Screen. Data for the cln2 rad14 strain (AID 165);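 further: 0% = growth equal to vehicle treated cultures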; conditions: S. cerevisiae cln2 rad14 strain, stronger effect = higher value
How it was run: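 The screen exposed genetically defined yeast (cln2 rad14) to test compounds and scored growth inhibition relative to vehicle-treated controls.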

[10] = NCI Yeast Anticancer Drug Screen. Data for the bub3 strain (AID 167); conditions: S. cerevisiae bub3 mutant strain, stronger effect = higher value
How it was run: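 Mutant yeast screening strain plus compound; vehicle-treated cultures serve as the 0% inhibition reference.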

[11] = NCI Yeast Anticancer Drug Screen. Data for the wt2 strain (AID 169); conditions: S. cerevisiae wt2 strain growth inhibition, stronger effect = higher value
How it was run: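 Steps: yeast strain treated with compound; growth recorded; inhibition calculated relative to cultures given vehicle alone.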

[12] = NCI Yeast Anticancer Drug Screen. Data for the mlh1 strain (AID 171);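 further: 0% = growth of vehicle-treated control cultures of the same strain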; conditions: S. cerevisiae mlh1 strain growth inhibition, stronger effect = higher value
How it was run: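 Yeast screen: mutant strain plus compound, growth scored against vehicle control wells.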

[13] = NCI Yeast Anticancer Drug Screen. Data for the sgs1 strain (AID 173);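 further: 0% = growth of vehicle-only control cultures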; conditions: S. cerevisiae sgs1 mutant, stronger effect = higher value
How it was run: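 Inhibition of yeast growth served as the measure. The mutant strain was treated with each compound, and growth was normalised to cultures receiving vehicle alone.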

[14] = NCI Yeast Anticancer Drug Screen. Data for the mlh1 rad18 strain (AID 175); conditions: S. cerevisiae mlh1 rad18 strain growth inhibition, stronger effect = higher value
How it was run: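 Compound-treated yeast growth, normalised to vehicle controls. Strain bears defined DNA repair mutations.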

[15] = NCI Yeast Anticancer Drug Screen. Data for the rad18 strain (AID 177); conditions: S. cerevisiae rad18 mutant growth inhibition, stronger effect = higher value
How it was run: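 Inhibition values reflect reduced yeast growth compared with vehicle-treated controls, using a strain engineered with a DNA damage repair defect.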

[16] = NCI Yeast Anticancer Drug Screen. Data for the rad50EPP+ strain (AID 151);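 further: 0% = growth of vehicle-treated control cultures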; conditions: S. cerevisiae rad50 mutant strain, stronger effect = higher value
How it was run: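 Strain rad50EPP+; compound exposure; % growth inhibition vs vehicle.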

[17] = at 5.0 µM (retest, dose inferred, filed as 0.5)
[18] = at 50.0 µM (retest, dose inferred, filed as 5.0)

Measured: growth inhibition

c1ccc2c(c1)sc1c3cnccc3ccc21
inactive: [1]; at 1.2 µM 11% | [1]; at 3.7 µM 41% | [1]; at 11.0 µM 62% | [2]; at 1.2 µM -1% | [2]; at 3.7 µM 14% | [2]; at 11.0 µM 23% | [2]; at 33.0 µM 22% | [2]; at 100.0 µM 23% | [3]; at 1.2 µM 1% | [3]; at 3.7 µM -1% | [3]; at 11.0 µM 0% | [3]; at 33.0 µM -3% | [3]; at 100.0 µM 3% | [4]; at 1.2 µM 12% | [4]; at 3.7 µM 36% | [4]; [17] 35% | [4]; at 11.0 µM 64% | [5]; at 1.2 µM 4% | [5]; at 3.7 µM 2% | [5]; [17] -34% | [5]; at 11.0 µM 3% | [5]; at 33.0 µM 8% | [5]; [18] -20% | [5]; at 50.0 µM 47.4% | [5]; at 100.0 µM 12% | [6]; at 1.2 µM 4% | [6]; at 3.7 µM 15% | [6]; at 11.0 µM 37% | [6]; at 33.0 µM 32% | [6]; at 100.0 µM 29% | [7]; [17] -55% | [7]; [18] -34% | [7]; at 50.0 µM 23.6% | [8]; at 1.2 µM 4% | [8]; at 3.7 µM 8% | [8]; at 11.0 µM 1% | [8]; at 33.0 µM 5% | [8]; at 100.0 µM 8% | [9]; [17] -39% | [9]; [18] -26% | [9]; at 50.0 µM 33% | [10]; at 1.2 µM 13% | [10]; at 3.7 µM 15% | [10]; [17] -35% | [10]; at 11.0 µM 24% | [10]; at 33.0 µM 34% | [10]; [18] -8% | [10]; at 50.0 µM 44.9% | [10]; at 100.0 µM 39% | [11]; at 1.2 µM 8% | [11]; at 3.7 µM 14% | [11]; at 11.0 µM 25% | [11]; at 33.0 µM 36% | [11]; at 100.0 µM 32% | [12]; at 1.2 µM -9% | [12]; at 3.7 µM -1% | [12]; at 11.0 µM 2% | [12]; at 33.0 µM 10% | [12]; at 100.0 µM 9% | [13]; at 1.2 µM -8% | [13]; at 3.7 µM -10% | [13]; at 11.0 µM 3% | [13]; at 33.0 µM 9% | [13]; at 100.0 µM 8% | [14]; [17] -171% | [14]; [18] -49% | [14]; at 50.0 µM 45.5% | [15]; at 1.2 µM -8% | [15]; at 3.7 µM 1% | [15]; at 11.0 µM -1% | [15]; at 33.0 µM -2% | [15]; at 100.0 µM 13%
active: [1]; at 33.0 µM 84% | [1]; at 100.0 µM 86% | [4]; at 33.0 µM 74% | [4]; [18] 74% | [4]; at 50.0 µM 94.3% | [4]; at 100.0 µM 73%

C[Si](C)(C)/C=C/CCNC(C#N)c1ccccc1 (stereo unspecified)
active: [1]; at 100.0 µM 93% | [16]; at 100.0 µM 74% | [3]; at 100.0 µM 94% | [4]; [17] 98% | [4]; [18] 99% | [4]; at 50.0 µM 89.7% | [4]; at 100.0 µM 92% | [5]; [17] 98% | [5]; [18] 99% | [5]; at 50.0 µM 91.8% | [5]; at 100.0 µM 95% | [6]; at 100.0 µM 94% | [7]; [18] 97% | [7]; at 50.0 µM 92.7% | [8]; at 100.0 µM 93% | [9]; [18] 97% | [9]; at 50.0 µM 90.2% | [10]; [18] 95% | [10]; at 50.0 µM 90.1% | [10]; at 100.0 µM 93% | [11]; at 100.0 µM 95% | [12]; at 100.0 µM 95% | [13]; at 100.0 µM 94% | [14]; [17] 99% | [14]; [18] 99% | [14]; at 50.0 µM 90.3% | [15]; at 100.0 µM 92%
inactive: [1]; at 1.2 µM -10% | [1]; at 3.7 µM -9% | [1]; at 11.0 µM 48% | [1]; at 33.0 µM 32% | [16]; at 1.2 µM -28% | [16]; at 3.7 µM -44% | [16]; at 11.0 µM -17% | [16]; at 33.0 µM -30% | [3]; at 1.2 µM -14% | [3]; at 3.7 µM -25% | [3]; at 11.0 µM 38% | [3]; at 33.0 µM 22% | [4]; at 1.2 µM -14% | [4]; at 3.7 µM -28% | [4]; at 11.0 µM 47% | [4]; at 33.0 µM 10% | [5]; at 1.2 µM -21% | [5]; at 3.7 µM -23% | [5]; at 11.0 µM 43% | [5]; at 33.0 µM 23% | [6]; at 1.2 µM -6% | [6]; at 3.7 µM 3% | [6]; at 11.0 µM 37% | [6]; at 33.0 µM 52% | [7]; [17] -12% | [8]; at 1.2 µM 3% | [8]; at 3.7 µM 10% | [8]; at 11.0 µM 52% | [8]; at 33.0 µM 42% | [9]; [17] 32% | [10]; at 1.2 µM -8% | [10]; at 3.7 µM 7% | [10]; [17] 12% | [10]; at 11.0 µM 38% | [10]; at 33.0 µM 43% | [11]; at 1.2 µM -9% | [11]; at 3.7 µM -19% | [11]; at 11.0 µM 39% | [11]; at 33.0 µM 36% | [12]; at 1.2 µM -16% | [12]; at 3.7 µM -5% | [12]; at 11.0 µM 49% | [12]; at 33.0 µM 33% | [13]; at 1.2 µM -19% | [13]; at 3.7 µM -15% | [13]; at 11.0 µM 42% | [13]; at 33.0 µM 31% | [15]; at 1.2 µM -33% | [15]; at 3.7 µM -42% | [15]; at 11.0 µM 27% | [15]; at 33.0 µM 23%
